This passage reports growth results from PubChem BioAssay (NCI).

Test systems include T-47D breast; BT-549 breast; MDA-MB-435 melanoma; SW-620 colon; MCF7 breast; HCT-116 colon; HCC-2998 colon; KM12 colon.
Holding throughout (test): NCI-60 one-dose screen, 48 h (100 = growth as untreated, 0 = no growth, -100 = all killed)
Common to all, as to settings: 10 µM unless noted

Where “and” joins values, the source holds several entries; their conditions need not be identical. Equal values may be shown once. Compounds without any hit were thinned out: in the full panel of roughly 83,000, 20% have a hit.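 In brief: 96-well plates, 48 h treatment, single concentration, percent growth endpoint.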 Calls of active or inactive are those of the source. The calls were made as follows: active = growth percent below 10; inactive = the rest.

Take `CON1CCC[C@]2(C)[C@H]3CC[C@@H]4[C@H]5[C@@H](O)C(C)(C)CC[C@]5(CO)CC[C@@]4(C)[C@]3(C)CC[C@H]2C1(C)C`: the growth was 79.8% (inactive) in the assay with T-47D breast; 115% (inactive) in the assay with BT-549 breast; 94.5% (inactive) with MDA-MB-435 melanoma; 98.4% (inactive) in the assay with SW-620 colon; 98.5% (inactive) in the assay with MCF7 breast; 88.6% (inactive) in the assay on HCT-116 colon. The growth was 103% (inactive) in the assay with HCC-2998 colon and 105% (inactive) in the assay with KM12 colon.

With `COc1cc(-c2nn(-c3cccc(NC(=O)CCN4CCN(C)CC4)c3)cc2-c2ccncc2)ccc1Cl`, the growth in the assay with T-47D breast was 35.3% (inactive); with BT-549 breast it was 22.4% (inactive); in the assay on MDA-MB-435 melanoma, -46.3% (active); in the assay with SW-620 colon it was 26.8% (inactive); in the assay on MCF7 breast, 13.8% (inactive); in the assay on HCT-116 colon it was 17% (inactive). The growth in the assay on HCC-2998 colon is 54.7% (inactive); in the assay with KM12 colon, 22.2% (inactive).

As for `COCCOc1cc2ncnc(N3CCN(S(=O)(=O)c4ccccc4Cl)CC3)c2cc1OCCOC`, the growth with T-47D breast is 80.6% (inactive); in the assay on BT-549 breast, 89.5% (inactive); in the assay on MDA-MB-435 melanoma, 10.5% (inactive); in the assay with SW-620 colon, 79.9% (inactive); in the assay on MCF7 breast it was 49.3% (inactive); in the assay on HCT-116 colon it was 89.7% (inactive). In addition, the growth in the assay on HCC-2998 colon is 79.6% (inactive); with KM12 colon, 69.7% (inactive).

Regarding `O=C(/C=C/C12c3ccccc3C(c3ccccc31)C1C(=O)NC(=O)C12)c1ccncc1` (stereo not given), the growth in the assay on T-47D breast is -4.38% (active); in the assay on BT-549 breast it was 15.7% (inactive); with MDA-MB-435 melanoma it was 9.93% (active); in the assay on SW-620 colon, 13.4% (inactive); in the assay with MCF7 breast it was 3.34% (active); in the assay on HCT-116 colon, -16.5% (active). In addition, the growth was 88.2% (inactive) in the assay with HCC-2998 colon and 7.72% (active) in the assay on KM12 colon.

On to `CCCN1C(=O)/C(=c2\sc3n(c2=O)C2C(NN=3)N(CC)C(=O)N2CC)c2ccccc21` (stereo not given), for which the growth is 27.8% (inactive) in the assay on T-47D breast; 20.8% (inactive) with BT-549 breast; -21.2% (active) in the assay on MDA-MB-435 melanoma; 24.9% (inactive) with SW-620 colon; 9.94% (active) with MCF7 breast; 7.6% (active) in the assay on HCT-116 colon. The results for the growth in the assay with HCC-2998 colon and in the assay with KM12 colon were 15.5% (inactive) and 20% (inactive), respectively.

Take `O=C1/C(=C/c2ccc(-c3cccc(C(F)(F)F)c3)o2)SC(=S)N1CCc1ccc(O)cc1`: the growth in the assay on T-47D breast was 53.8% (inactive); in the assay on BT-549 breast it was 75.7% (inactive); with MDA-MB-435 melanoma it was 52.6% (inactive); in the assay with SW-620 colon it was 86.1% (inactive); with MCF7 breast, 84.9% (inactive); in the assay on HCT-116 colon, 76% (inactive). Besides, the growth in the assay with HCC-2998 colon was 107% (inactive); in the assay on KM12 colon it was 54.9% (inactive).

For `Cc1nonc1-c1ccc2c(c1)OCO2`, the growth in the assay on T-47D breast was 88.5% (inactive) and 98.4% (inactive); in the assay on BT-549 breast it was 111% (inactive) and 115% (inactive); in the assay on MDA-MB-435 melanoma, 89.9% (inactive) and 109% (inactive); with SW-620 colon, 105% (inactive) and 107% (inactive); in the assay with MCF7 breast, 99.6% (inactive) and 98.3% (inactive); in the assay with HCT-116 colon, 112% (inactive) and 98.5% (inactive). Moreover, the growth in the assay on HCC-2998 colon is 100% (inactive) and 107% (inactive); in the assay on KM12 colon it was 95.4% (inactive) and 116% (inactive).

Regarding `COc1cc(CNC(=O)CCCC/C=C/C(C)C)ccc1OCc1cn(-c2ccc([N+](=O)[O-])cc2)nn1`, the growth is 64% (inactive) in the assay with T-47D breast; 80.4% (inactive) in the assay with BT-549 breast; 99.7% (inactive) with MDA-MB-435 melanoma; 99.8% (inactive) in the assay on SW-620 colon; 83.4% (inactive) in the assay on MCF7 breast; 77.2% (inactive) with HCT-116 colon. Besides, the results for the growth with HCC-2998 colon and in the assay with KM12 colon were 108% (inactive) and 90% (inactive), respectively.

For the molecule `COc1cc2c(cc1OCCCOC1=C=C=C(c3ccc4c(c3)c3cc(-c5ccc(OCCCOc6cc7c(cc6OC)C(=O)N6CCC[C@H]6C=N7)cc5)ccc3n4S(=O)(=O)c3ccc(C)cc3)C=C1)N=C[C@@H]1CCCN1C2=O`, the growth in the assay on T-47D breast was 37.1% (inactive); in the assay on BT-549 breast, 277% (inactive); with MDA-MB-435 melanoma it was 44.5% (inactive); in the assay on SW-620 colon it was 6.31% (active); in the assay on MCF7 breast, 23% (inactive); in the assay on HCT-116 colon, 136% (inactive) and 11.4% (inactive). The growth with HCC-2998 colon was -43.2% (active); with KM12 colon, 42.1% (inactive).

Consider `C=C1C(=O)O[C@H]2[C@H]1CC/C(COC(=O)NCCCCNC(=O)OC/C1=C/CC[C@@]3(C)O[C@H]3[C@H]3OC(=O)C(=C)[C@@H]3CC1)=C\CC[C@@]1(C)O[C@@H]21`, for which the growth with T-47D breast is 9.48% (active); in the assay on BT-549 breast, -40% (active); with MDA-MB-435 melanoma it was -25.6% (active); in the assay with SW-620 colon, -27.8% (active); in the assay with MCF7 breast it was 9.53% (active); with HCT-116 colon, -65.2% (active). Moreover, the growth in the assay with HCC-2998 colon is 89.5% (inactive); with KM12 colon, 88.2% (inactive).

As to `COc1ccc(-c2nn3c(-c4cc(F)c(Cl)cc4Cl)nnc3s2)cc1`, the growth was 50.3% (inactive) with T-47D breast; 54.3% (inactive) in the assay with BT-549 breast; 3.5% (active) with MDA-MB-435 melanoma; 20.8% (inactive) with SW-620 colon; 18.3% (inactive) in the assay with MCF7 breast; 20.9% (inactive) in the assay with HCT-116 colon. The growth in the assay with HCC-2998 colon was 42.1% (inactive); in the assay with KM12 colon, 46.8% (inactive).

`O=[N+]([O-])c1ccc2[nH]c3nccc(NCc4cccc(Cl)c4)c3c2c1`: the growth was 67.4% (inactive) in the assay with T-47D breast; 70% (inactive) in the assay on BT-549 breast; 77% (inactive) in the assay on MDA-MB-435 melanoma; 63.6% (inactive) with SW-620 colon; 82.4% (inactive) with MCF7 breast; 67.6% (inactive) in the assay on HCT-116 colon. For the same molecule, the growth is 114% (inactive) with HCC-2998 colon and 84.7% (inactive) in the assay with KM12 colon.

As to `O=C1OCC2=C1C(c1cccc(C(F)(F)F)c1)c1cc3c(cc1N2CCO)OCCO3` (stereo not given), the growth in the assay on T-47D breast is 51% (inactive); with BT-549 breast it was 41.7% (inactive); in the assay with MDA-MB-435 melanoma, -41.1% (active); with SW-620 colon, 24.5% (inactive); in the assay on MCF7 breast, 23.1% (inactive); in the assay with HCT-116 colon, 10.3% (inactive). Moreover, the growth is 8.81% (active) in the assay on HCC-2998 colon and 16.9% (inactive) in the assay with KM12 colon.

On to `Cc1ccc(C(=O)Nc2ccc(CN3CCN(C)CC3)c(C(F)(F)F)c2)cc1C#Cc1cnc(N)cc1C#N`, for which the growth in the assay on T-47D breast was -4.9% (active); with BT-549 breast it was 13.9% (inactive); in the assay with MDA-MB-435 melanoma, -90.7% (active); with SW-620 colon it was -81.2% (active); in the assay with MCF7 breast, -75.5% (active); in the assay with HCT-116 colon, -87% (active). In addition, the growth was -77.3% (active) with HCC-2998 colon and -69.8% (active) in the assay on KM12 colon.

For `Nc1ncnc2c1C(c1ccc([N+](=O)[O-])cc1)c1sc3c(F)cccc3c1O2` (stereo not given), the growth in the assay on T-47D breast is 71.7% (inactive); in the assay on BT-549 breast, 111% (inactive); in the assay on MDA-MB-435 melanoma, 101% (inactive); in the assay with SW-620 colon, 98.3% (inactive); in the assay with MCF7 breast it was 21.9% (inactive); in the assay with HCT-116 colon, 101% (inactive). In addition, the growth in the assay on HCC-2998 colon is 115% (inactive); with KM12 colon, 92.8% (inactive).
